Screen size: about 5,500 compounds; about 2,000 (36%) were called active. About 18% were inconclusive and are not listed. Some of the results follow. Unmarked numbers belong to inactive results. Cut-off read from the data, not from the text of the source: active = normalized growth mostly below about 0.91 (no sharp cut-off); inconclusive = no clear call, values can overlap the other calls; inactive = mostly above about 0.92.
Assay: chemical genetic growth profiling, strain panel (AID 1159580);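 note: tested at 20 µM; growth read once vehicle control cultures reached saturation at 30 °C; 1 = growth at the plate median or of vehicle wells; lower values mean less growth of the strain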
Details: growth OD

Work on `COC(=O)[C@]1(C)CCC[C@]2(C)c3ccc(C(C)C)cc3C(=O)CC12` (stereo partly drawn) yielded a normalized growth (S. cerevisiae deletion strains, locus YJL187C, strain SWE1, active compounds read low) of 0.956, a normalized growth (S. cerevisiae deletion strains, locus YJR043C, strain POL32, active compounds read low) of 1.03 and a normalized growth (S. cerevisiae deletion strains, locus YJR075W, strain HOC1, active compounds read low) of 0.914. The normalized growth (S. cerevisiae deletion strains, locus YKL009W, strain mrt4, active compounds read low) was 0.942, the normalized growth (S. cerevisiae deletion strains, locus YKL068W, active compounds read low) was 0.984 and the normalized growth (S. cerevisiae deletion strains, locus YKL160W, strain elf1, active compounds read low) was 0.983. The normalized growth (S. cerevisiae deletion strains, locus YKL190W, strain CNB1, active compounds read low) was 0.967, the normalized growth (S. cerevisiae deletion strains, locus YKR001C, strain vps1, active compounds read low) was 1.01 and the normalized growth (S. cerevisiae deletion strains, locus YKR026C, strain gcn3, active compounds read low) was 0.975. It also gave a normalized growth (S. cerevisiae deletion strains, locus YKR091W, strain srl3, active compounds read low) of 0.96, a normalized growth (S. cerevisiae deletion strains, locus YLL001W, strain dnm1, active compounds read low) of 0.986 and a normalized growth (S. cerevisiae deletion strains, locus YLL026W, active compounds read low) of 0.964. It also gave a normalized growth (S. cerevisiae deletion strains, locus YLL041C, strain sdh2, active compounds read low) of 0.958, a normalized growth (S. cerevisiae deletion strains, locus YLR027C, strain aat2, active compounds read low) of 0.956 and a normalized growth (S. cerevisiae deletion strains, locus YLR039C, strain RIC1, active compounds read low) of 0.978. It also gave a normalized growth (S. cerevisiae deletion strains, locus YLR058C, strain SHM2, active compounds read low) of 0.986, a normalized growth (S. cerevisiae deletion strains, locus YLR102C, strain apc9, active compounds read low) of 1.01 and a normalized growth (S. cerevisiae deletion strains, locus YLR221C, strain rsa3, active compounds read low) of 1. The normalized growth (S. cerevisiae deletion strains, locus YLR258W, strain gsy2, active compounds read low) was 0.973, the normalized growth (S. cerevisiae deletion strains, locus YLR262C, strain YPT6 (second series), active compounds read low) was 0.897 and the normalized growth (S. cerevisiae deletion strains, locus YLR262C, strain YPT6, active compounds read low) was 0.925. It also gave a normalized growth (S. cerevisiae deletion strains, locus YLR268W, strain sec22, active compounds read low) of 0.955, a normalized growth (S. cerevisiae deletion strains, locus YLR320W, strain mms22, active compounds read low) of 0.991 and a normalized growth (S. cerevisiae deletion strains, locus YLR330W, strain CHS5, active compounds read low) of 0.997. For the same compound, the normalized growth (S. cerevisiae deletion strains, locus YLR342W, strain FKS1 (second series), active compounds read low) was 0.937, the normalized growth (S. cerevisiae deletion strains, locus YLR342W, strain FKS1, active compounds read low) was 0.958 and the normalized growth (S. cerevisiae deletion strains, locus YLR357W, strain rsc2, active compounds read low) was 0.989. It also gave a normalized growth (S. cerevisiae deletion strains, locus YLR370C, strain arc18, active compounds read low) of 0.949, a normalized growth (S. cerevisiae deletion strains, locus YLR371W, strain rom2, active compounds read low) of 1.01 and a normalized growth (S. cerevisiae deletion strains, locus YLR384C, strain iki3, active compounds read low) of 0.96. The normalized growth (S. cerevisiae deletion strains, locus YLR418C, strain cdc73, active compounds read low) was 0.865, the normalized growth (S. cerevisiae deletion strains, locus YML016C, strain PPZ1, active compounds read low) was 0.979 and the normalized growth (S. cerevisiae deletion strains, locus YML032C, strain rad52, active compounds read low) was 1.03. For the same compound, the normalized growth (S. cerevisiae deletion strains, locus YML120C, strain ndi1, active compounds read low) was 0.965, the normalized growth (S. cerevisiae deletion strains, locus YML124C, strain tub3, active compounds read low) was 0.991 and the normalized growth (S. cerevisiae deletion strains, locus YMR058W, strain fet3, active compounds read low) was 0.969. The normalized growth (S. cerevisiae deletion strains, locus YMR078C, strain ctf18, active compounds read low) was 1, the normalized growth (S. cerevisiae deletion strains, locus YMR125W, strain sto1, active compounds read low) was 0.964 and the normalized growth (S. cerevisiae deletion strains, locus YMR129W, active compounds read low) was 0.956. It also gave a normalized growth (S. cerevisiae deletion strains, locus YMR205C, strain PFK2, active compounds read low) of 0.934, a normalized growth (S. cerevisiae deletion strains, locus YMR223W, strain ubp8, active compounds read low) of 1.02 and a normalized growth (S. cerevisiae deletion strains, locus YMR231W, strain pep5, active compounds read low) of 0.974. For the same compound, the normalized growth (S. cerevisiae deletion strains, locus YMR263W, strain SAP30, active compounds read low) was 0.961, the normalized growth (S. cerevisiae deletion strains, locus YMR307W, strain GAS1, active compounds read low) was 0.953 and the normalized growth (S. cerevisiae deletion strains, locus YNL067W, strain RPL9B, active compounds read low) was 0.936. For the same compound, the normalized growth (S. cerevisiae deletion strains, locus YNL071W, strain lat1, active compounds read low) was 0.952, the normalized growth (S. cerevisiae deletion strains, locus YNL128W, strain TEP1, active compounds read low) was 0.964 and the normalized growth (S. cerevisiae deletion strains, locus YNL153C, strain GIM3, active compounds read low) was 0.982. It also gave a normalized growth (S. cerevisiae deletion strains, locus YNL209W, strain ssb2, active compounds read low) of 0.992, a normalized growth (S. cerevisiae deletion strains, locus YNL233W, strain BNI4, active compounds read low) of 0.971 and a normalized growth (S. cerevisiae deletion strains, locus YNL248C, strain rpa49, active compounds read low) of 0.962. It also gave a normalized growth (S. cerevisiae deletion strains, locus YNL250W, strain rad50, active compounds read low) of 0.99, a normalized growth (S. cerevisiae deletion strains, locus YNL271C, strain bni1, active compounds read low) of 1.01 and a normalized growth (S. cerevisiae deletion strains, locus YNL298W, strain CLA4, active compounds read low) of 1.01. For the same compound, the normalized growth (S. cerevisiae deletion strains, locus YNL307C, strain MCK1, active compounds read low) was 0.985, the normalized growth (S. cerevisiae deletion strains, locus YNL322C, strain KRE1 (second series), active compounds read low) was 0.954 and the normalized growth (S. cerevisiae deletion strains, locus YNL322C, strain KRE1, active compounds read low) was 0.979. It also gave a normalized growth (S. cerevisiae deletion strains, locus YNR049C, strain mso1, active compounds read low) of 0.964, a normalized growth (S. cerevisiae deletion strains, locus YNR052C, strain pop2, active compounds read low) of 1.04 and a normalized growth (S. cerevisiae deletion strains, locus YOL006C, strain TOP1, active compounds read low) of 0.828. For the same compound, the normalized growth (S. cerevisiae deletion strains, locus YOL012C, strain htz1) was 1.22, the normalized growth (S. cerevisiae deletion strains, locus YOL147C, strain pex11, active compounds read low) was 1 and the normalized growth (S. cerevisiae deletion strains, locus YOR001W, strain rrp6, active compounds read low) was 0.987. The normalized growth (S. cerevisiae deletion strains, locus YOR061W, strain CKA2, active compounds read low) was 0.977, the normalized growth (S. cerevisiae deletion strains, locus YOR069W, strain VPS5, active compounds read low) was 0.996 and the normalized growth (S. cerevisiae deletion strains, locus YOR070C, strain gyp1, active compounds read low) was 0.988. The normalized growth (S. cerevisiae deletion strains, locus YOR080W, strain dia2, active compounds read low) was 0.965, the normalized growth (S. cerevisiae deletion strains, locus YOR083W, strain WHI5, active compounds read low) was 0.996 and the normalized growth (S. cerevisiae deletion strains, locus YOR106W, strain vam3, active compounds read low) was 0.965. For the same compound, the normalized growth (S. cerevisiae deletion strains, locus YOR136W, strain idh2, active compounds read low) was 1.02, the normalized growth (S. cerevisiae deletion strains, locus YOR144C, strain elg1, active compounds read low) was 0.998 and the normalized growth (S. cerevisiae deletion strains, locus YOR184W, strain ser1, active compounds read low) was 0.982. The normalized growth (S. cerevisiae deletion strains, locus YOR265W, strain rbl2, active compounds read low) was 0.969, the normalized growth (S. cerevisiae deletion strains, locus YOR270C, strain vph1, active compounds read low) was 0.673 (active) and the normalized growth (S. cerevisiae deletion strains, locus YOR290C, strain snf2, active compounds read low) was 0.949. The normalized growth (S. cerevisiae deletion strains, locus YOR316C, strain cot1, active compounds read low) was 0.998, the normalized growth (S. cerevisiae deletion strains, locus YPL051W, strain arl3, active compounds read low) was 0.984 and the normalized growth (S. cerevisiae deletion strains, locus YPL055C, strain LGE1, active compounds read low) was 0.868. The normalized growth (S. cerevisiae deletion strains, locus YPL078C, strain atp4, active compounds read low) was 0.968, the normalized growth (S. cerevisiae deletion strains, locus YPL106C, strain sse1, active compounds read low) was 0.989 and the normalized growth (S. cerevisiae deletion strains, locus YPL240C, strain hsp82, active compounds read low) was 0.968. The normalized growth (S. cerevisiae deletion strains, locus YPL241C, strain CIN2, active compounds read low) was 0.974, the normalized growth (S. cerevisiae deletion strains, locus YPR119W, strain clb2, active compounds read low) was 0.993 and the normalized growth (S. cerevisiae deletion strains, locus YPR141C, strain kar3, active compounds read low) was 0.981. For the same compound, the normalized growth (S. cerevisiae deletion strains, locus YPR163C, strain tif3, active compounds read low) was 1, the normalized growth (S. cerevisiae deletion strains, locus YPR167C, strain met16, active compounds read low) was 0.994 and the normalized growth (S. cerevisiae deletion strains, strain wtn01, active compounds read low) was 0.978. The normalized growth (S. cerevisiae strains, strain wild type, active compounds read low) was 0.993.

— PubChem BioAssay AID1159580 (chemical genetic matrix, 2015)
